From PubChem BioAssay (NCI)
About 79,000 compounds went through this panel and 15% of them were active in at least one assay; those are over-represented in the sample as a whole. Unmarked numbers belong to inactive results. The source made the active and inactive calls. Rule as the data show it: active = growth inhibition above about 70%; inactive = the rest. Residues, ends and D or L forms follow the SMILES beside them. *: point of attachment. Fmoc = O=C(OCC1c2ccccc2-c2ccccc21)*; Boc = CC(C)(C)OC(=O)*

assay: NCI Yeast Anticancer Drug Screen. Data for the mlh1 strain (AID 171);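 also: 0% = growth of vehicle-treated control cultures of the same strain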; settings: S. cerevisiae mlh1 strain growth inhibition; at 11.0 µM; hits give high values
Outline: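 Growth of the mutant yeast strain after compound exposure, expressed as inhibition relative to vehicle-only controls.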

Compound | growth inhibition
CC(C)C(=O)CC(Sc1ccc(N)cc1)c1ccccc1 (centres undefined) | 7%
O=[N+]([O-])c1cc(Cl)ccc1S(=O)(=O)c1ccc(Cl)cc1[N+](=O)[O-] | 44%
CCCCCCNCCCNc1c2cc(OC)ccc2nc2cccc([N+](=O)[O-])c12 | 16%
N#CCC(=O)N/N=C(\c1ccccc1)C(c1ccccc1)C1(O)C(=O)Nc2c(Cl)ccc(Cl)c21 (centres undefined) | -1%
CN(C)CCNCCCNc1c2ccccc2nc2cccc([N+](=O)[O-])c12 | 25%
CCC[CH2][Ge]([CH2]CCC)([CH2]CCC)[O]C(=O)C(O)c1ccccc1 (centres undefined) | 14%
COc1ccc(-c2cc(-c3cc(C)cc(Cl)c3O)nc3[nH]c(=S)[nH]c(=S)c23)cc1 | 0%
O=[N+]([O-])c1ccc(/C=C\c2ccc3c(c2)OCO3)c([N+](=O)[O-])c1 | 7%
O=C1c2ccccc2N2OC3(N4CCCC4)CCCCC3C12c1ccccc1 (centres undefined) | -41%
CC(C)OC(=O)NNc1cc(Cl)ccc1Cl | 41%
Cc1oc2ccccc2c(=O)c1Cn1nnc2ccccc21 | -2%
CC1(C)OC(=O)C(=Cc2ccc([N+](=O)[O-])s2)C(=O)O1 | -33%
CCN(CC)CCCNc1ccc([N+](=O)[O-])c2nc3ccc(OC)cc3c(NCCCN(CC)CC)c12 | 0%
COc1cccc(/C=C2\S/C(=N/Nc3nc(-c4ccc([N+](=O)[O-])cc4)cs3)NC2=O)c1O | 30%
C1=CCN([B-](c2ccccc2)[C+]2CCCCC2)C=C1 | -1%
O=[N+]([O-])c1cc[n+]([O-])c(Cl)c1 | 30%

Compound | growth inhibition
CCCNC(=O)OCc1c(COC(=O)NCCC)c(-c2ccc(Cl)c(Cl)c2)n2c1CCC2 | -19%
CC1(C)CC(=O)C(C(=O)Nc2cccs2)=C(O)C1 | 30%
O=C(NO)c1coc2ccccc2c1=O | -1%
COc1ccc(C(C)c2cc3c(cc2OCC(C)=O)OCO3)cc1 (centres undefined) | -4%
O=S(=O)(c1ccccc1)N1CN2CN(C1)CN(S(=O)(=O)c1ccccc1)C2 | -23%
CC1=NN(C(=O)c2ccccc2O)C(=O)/C1=C/c1ccco1 | 71% (active)
O=C1C=C(Br)C(=O)c2ccccc21 | 98% (active)
C[N+](C)([O-])CCCNc1c2ccccc2nc2cccc([N+](=O)[O-])c12 | 44%
Cc1cccc2c(NCCCN(C)C)c3c([N+](=O)[O-])ccc(C)c3nc12 | 63%
OC1(c2ccccc2)C2CC=CC2C1(c1ccccc1)c1ccccc1 (centres undefined) | 7%
C[n+]1c(-c2ccc(/C=N/NC(=O)c3ccc(C(=O)N/N=C/c4ccc(-c5cn6ccccc6[n+]5C)cc4)cc3)cc2)cn2ccccc21 | 37%
O=[N+]([O-])c1ccc2nc(=S)[nH]n2c1 | -3%
O=C(c1ccccc1)[C@H]1Nc2ccc(Cl)cc2[C@H]2OCCC[C@@H]12 | -34%
COc1cc([N+](=O)[O-])c2ncccc2c1Br | -3%
O=S(=O)(c1cccc(C(F)(F)F)c1)N1c2ccccc2-n2cccc2C1c1cccnc1 (centres undefined) | 70% (active)
CC(C)(C)OC(=O)NCCCCC(NC(=O)C(Cc1c[nH]c2ccccc12)NC(=O)OCC1c2ccccc2-c2ccccc21)C(=O)O (centres undefined) (Fmoc-Trp-Lys(Boc)-OH; configuration not given here) | -2%

same assay, conditions: S. cerevisiae mlh1 strain growth inhibition; at 33.0 µM; hits give high values

Compound | growth inhibition
CC(C)C(=O)CC(Sc1ccc(N)cc1)c1ccccc1 (centres undefined) | 30%
O=[N+]([O-])c1cc(Cl)ccc1S(=O)(=O)c1ccc(Cl)cc1[N+](=O)[O-] | 85% (active)
CCCCCCNCCCNc1c2cc(OC)ccc2nc2cccc([N+](=O)[O-])c12 | 86% (active)
N#CCC(=O)N/N=C(\c1ccccc1)C(c1ccccc1)C1(O)C(=O)Nc2c(Cl)ccc(Cl)c21 (centres undefined) | 0%
CN(C)CCNCCCNc1c2ccccc2nc2cccc([N+](=O)[O-])c12 | 46%
CCC[CH2][Ge]([CH2]CCC)([CH2]CCC)[O]C(=O)C(O)c1ccccc1 (centres undefined) | 88% (active)
COc1ccc(-c2cc(-c3cc(C)cc(Cl)c3O)nc3[nH]c(=S)[nH]c(=S)c23)cc1 | 10%
O=[N+]([O-])c1ccc(/C=C\c2ccc3c(c2)OCO3)c([N+](=O)[O-])c1 | 16%
O=C1c2ccccc2N2OC3(N4CCCC4)CCCCC3C12c1ccccc1 (centres undefined) | -10%
CC(C)OC(=O)NNc1cc(Cl)ccc1Cl | 50%
Cc1oc2ccccc2c(=O)c1Cn1nnc2ccccc21 | 1%
CC1(C)OC(=O)C(=Cc2ccc([N+](=O)[O-])s2)C(=O)O1 | 38%
CCN(CC)CCCNc1ccc([N+](=O)[O-])c2nc3ccc(OC)cc3c(NCCCN(CC)CC)c12 | -2%
COc1cccc(/C=C2\S/C(=N/Nc3nc(-c4ccc([N+](=O)[O-])cc4)cs3)NC2=O)c1O | 63%
C1=CCN([B-](c2ccccc2)[C+]2CCCCC2)C=C1 | 75% (active)
O=[N+]([O-])c1cc[n+]([O-])c(Cl)c1 | 98% (active)

Compound | growth inhibition
CCCNC(=O)OCc1c(COC(=O)NCCC)c(-c2ccc(Cl)c(Cl)c2)n2c1CCC2 | 26%
CC1(C)CC(=O)C(C(=O)Nc2cccs2)=C(O)C1 | 92% (active)
O=C(NO)c1coc2ccccc2c1=O | 1%
COc1ccc(C(C)c2cc3c(cc2OCC(C)=O)OCO3)cc1 (centres undefined) | -3%
O=S(=O)(c1ccccc1)N1CN2CN(C1)CN(S(=O)(=O)c1ccccc1)C2 | -18%
CC1=NN(C(=O)c2ccccc2O)C(=O)/C1=C/c1ccco1 | 89% (active)
O=C1C=C(Br)C(=O)c2ccccc21 | 99% (active)
C[N+](C)([O-])CCCNc1c2ccccc2nc2cccc([N+](=O)[O-])c12 | 89% (active)
Cc1cccc2c(NCCCN(C)C)c3c([N+](=O)[O-])ccc(C)c3nc12 | 97% (active)
OC1(c2ccccc2)C2CC=CC2C1(c1ccccc1)c1ccccc1 (centres undefined) | 13%
C[n+]1c(-c2ccc(/C=N/NC(=O)c3ccc(C(=O)N/N=C/c4ccc(-c5cn6ccccc6[n+]5C)cc4)cc3)cc2)cn2ccccc21 | 69%
O=[N+]([O-])c1ccc2nc(=S)[nH]n2c1 | -2%
O=C(c1ccccc1)[C@H]1Nc2ccc(Cl)cc2[C@H]2OCCC[C@@H]12 | 32%
COc1cc([N+](=O)[O-])c2ncccc2c1Br | -3%
O=S(=O)(c1cccc(C(F)(F)F)c1)N1c2ccccc2-n2cccc2C1c1cccnc1 (centres undefined) | 93% (active)
CC(C)(C)OC(=O)NCCCCC(NC(=O)C(Cc1c[nH]c2ccccc12)NC(=O)OCC1c2ccccc2-c2ccccc21)C(=O)O (centres undefined) (Fmoc-Trp-Lys(Boc)-OH; configuration not given here) | 10%
